Measured values taken from PubChem BioAssay (NCATS).
Several values for one entry are separate records, joined by “and”; a condition that tells them apart may be missing. Identical values can stand only once. Inconclusive results are not listed. A call without a number means that no potency is given here. Activity calls are given as the source filed them. Unless noted, the call rests on the fitted dose curve; in most records, active means well fitted curve in the direction sought with a large enough effect; inconclusive means small, poorly fitted or top-dose-only effect, or another doubt; inactive means no such curve, though single readings can be large; an effect the other way counts as inactive or inconclusive.

Key:
[1] = biological target: alpha-glucosidase (Oryza sativa, rice) (UniProt Q653V4); experiment: Counterscreen for Glucocerebrosidase Inhibitors: qHTS Assay for Rice alpha-Glucosidase at pH 5.0 (AID 997)
In short: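 Endpoint fluorogenic assay at pH 5.0: compounds (0.7 nM to 77 uM) titrated against 4 nM rice enzyme and 400 uM 4-MU-alpha-glucoside for 20 min at room temperature; NaOH/glycine stop, read ex 365/em 440 nm, Hill-fitted AC50.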

[2] = Validation of Assay for Modulators of Lamin A Splicing (AID 1459; active means well fitted curve in the direction sought with a large enough effect in the signal ratio; the % refers to the signal ratio;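 further: cells exposed to compound for two days before reading; ratio rise marks activators and ratio drop marks inhibitors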)
In short: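 Splicing correction is reported by an EGFP-containing lamin A minigene in stably transfected S3 HeLa cells, while DsRed2 controls for viability and nonspecific signal. Cells are exposed to compounds for 48 hrs before the GFP over RFP ratio is taken.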

[3] = qHTS Assay for Lipid Storage Modulators (AID 1519; calls by dose curve); settings: Drosophila S3 cells, BODIPY lipid droplet/cell ratio, laser cytometry, cells loaded with oleic acid; for activity change, negative = inhibition: at 57.5 µM (top of the series)
In short: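 Cells seeded at 5,000 per well were treated with compounds over a concentration series and loaded with oleic acid (400 uM, as added). Lipid droplet fluorescence (488 nm excitation, 500-530 nm channel) was read by laser-scanning cytometry and normalized to 20 uM Triacsin C.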

[4] = biological target: DNA repair nuclease/redox regulator APEX1 (Homo sapiens) (UniProt P27695); experiment: qHTS Validation Assay for Inhibitors of the Human Apurinic/apyrimidinic Endonuclease 1 (APE1) (AID 1705; further: potency means the concentration at half of the fitted maximal effect;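 on activity change, negative = inhibition: TAMRA fluorescence gain over two minutes as APE1 cuts a quenched THF abasic duplex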)
In short: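 Endonuclease activity of human APE1 is followed as dequenching when the enzyme incises a tetrahydrofuran abasic site in a short duplex labelled 5'-TAMRA/3'-BHQ-2 (50 nM final), after 15 min enzyme–compound preincubation at room temperature.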

[5] = Counterscreen for APE1 Inhibitors: Fluorescent Dye Displacement Validation Assay (AID 1707)
In short: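 Reaction mixture of 250 nM Thiazole Orange and 50 nM double-stranded abasic-site DNA was dispensed, compounds were pin-transferred, and fluorescence was read at endpoint (480 nm ex, 540 nm em). Reduced fluorescence indicated dye displacement by DNA binding.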

[6] = biological target: Endonuclease 4 (Escherichia coli (strain K12)) (UniProt P0A6C1); experiment: Counterscreen for APE1 Inhibitors: qHTS Validation Assay for Inhibitors of Endonuclease IV (AID 1708)
In short: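 The reaction buffer contained 50 mM Tris-HCl pH 7.5, 50 mM NaCl, 2 mM MgCl2, 1 mM DTT and 0.01% Tween-20. Incision of a 50 nM fluorophore/quencher THF substrate by 2 nM enzyme was measured kinetically.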

[7] = qHTS for differential inhibitors of proliferation of Plasmodium falciparum line 7G8 (AID 1815);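 further: parasite growth measured after three days of incubation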; further: potency means the concentration at half of the fitted maximal effect
[8] = qHTS for differential inhibitors of proliferation of Plasmodium falciparum line 3D7 (AID 1876); further: potency means the concentration at half of the fitted maximal effect
[9] = qHTS for differential inhibitors of proliferation of Plasmodium falciparum line GB4 (AID 1816); settings: Potency: Plasmodium falciparum GB4 proliferation inhibition;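 further: parasite growth measured after 72 h incubation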; further: potency means the concentration at half of the fitted maximal effect
[10] = measured here: cell count channel max response
[11] = measured here: lipid channel max response

Sequence of DNA repair nuclease/redox regulator APEX1 (Homo sapiens) (P27695 whole entry, looked up): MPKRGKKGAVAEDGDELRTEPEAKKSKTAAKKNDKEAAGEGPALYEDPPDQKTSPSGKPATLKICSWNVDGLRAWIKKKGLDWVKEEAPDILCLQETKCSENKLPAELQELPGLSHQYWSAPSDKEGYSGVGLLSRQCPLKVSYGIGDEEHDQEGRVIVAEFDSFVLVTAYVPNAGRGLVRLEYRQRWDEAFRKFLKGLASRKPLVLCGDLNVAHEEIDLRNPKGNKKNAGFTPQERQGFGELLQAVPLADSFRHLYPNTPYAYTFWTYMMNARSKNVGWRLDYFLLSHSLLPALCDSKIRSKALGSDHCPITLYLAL

## Cn1c(=O)c2[nH]c(C3CCCC3)nc2n(C)c1=O
[1]
  outcome: inactive
[2]
  outcome: inactive
[3]
  activity change, negative = inhibition: 11.7% (inactive) and -0.538% (inactive)
[3]; [10]
  max response: 10.8% and -10.7%
[3]; [11]
  max response: 26.8% and -11.4%
[4]
  Potency: inactive
[5]
  Potency: inactive
[6]
  Potency: inactive
[7]
  Potency: inactive
[8]
  Potency: inactive

## O=C(O)CCC(=O)N1CCCC1C(=O)O (stereo unspecified)
[2]
  outcome: inactive
[3]
  activity change, negative = inhibition: -1.81% (inactive)
[3]; [10]
  max response: 29.3%
[3]; [11]
  max response: 27.9%
[4]
  Potency: inactive
[6]
  Potency: inactive
[7]
  Potency: inactive
[9]
  Potency: inactive
[8]
  Potency: inactive

## CN1CCC2(CCN3CCc4c(oc5ccccc45)C3C2)N(C)C1=O (stereo unspecified)
[2]
  outcome: inactive
[3]
  activity change, negative = inhibition: -0.497% (inactive)
[3]; [10]
  max response: 45.8%
[3]; [11]
  max response: 48%
[4]
  Potency: inactive
[5]
  Potency: inactive
[6]
  Potency: inactive
[9]
  Potency: inactive

## O=c1onc2n1-c1cc(Br)ccc1OC2
[1]
  outcome: inactive
[2]
  outcome: inactive
[3]
  activity change, negative = inhibition: 3.14% (inactive)
[3]; [10]
  max response: 64.2%
[3]; [11]
  max response: 68.1%
[4]
  Potency: inactive
[6]
  Potency: inactive
[7]
  Potency: inactive
[9]
  Potency: inactive
[8]
  Potency: inactive

## CC1=C(/C=C/C(C)=C/C=C/C(C)=C\C(=O)O)C(C)(C)CCC1
[2]
  outcome: inactive
[3]
  activity change, negative = inhibition: 6.72% (inactive)
[3]; [10]
  max response: 3.57%
[3]; [11]
  max response: 13.6%
[4]
  Potency: inactive
[6]
  Potency: inactive
[7]
  Potency: 7.94 µM (active)
[9]
  Potency: 12.6 µM (active)
[8]
  Potency: 14.1 µM (active)

## CC(=O)NNC(=O)N1Cc2ccccc2Oc2ccc(Cl)cc21
[1]
  outcome: inactive
[2]
  outcome: inactive
[3]
  activity change, negative = inhibition: 3.63% (inactive) and -0.28% (inactive)
[3]; [10]
  max response: -1.09% and 39.5%
[3]; [11]
  max response: 4.04% and 30.3%
[4]
  Potency: inactive
[5]
  Potency: inactive
[9]
  Potency: inactive
[8]
  Potency: inactive

## CN1CCN(c2nc3cc(C(F)(F)F)ccc3n3cccc23)CC1
[1]
  outcome: inactive
[2]
  outcome: inactive
[3]
  activity change, negative = inhibition: 2.45% (inactive)
[3]; [10]
  max response: 18.9%
[3]; [11]
  max response: 20.6%
[4]
  Potency: inactive
[5]
  Potency: inactive
[7]
  Potency: 5.01 µM (active)
[9]
  Potency: 8.91 µM (active)
[8]
  Potency: 7.94 µM (active)

## N#Cc1cc2nc(O)c(O)nc2cc1[N+](=O)[O-]
[1]
  outcome: inactive
[2]
  outcome: inactive
[3]
  activity change, negative = inhibition: 3.63% (inactive) and -0.314% (inactive)
[3]; [10]
  max response: 13.7% and -35.1%
[3]; [11]
  max response: 18.1% and -33.4%
[4]
  Potency: 28.2 µM (active)
[5]
  Potency: inactive
[7]
  Potency: inactive
[8]
  Potency: inactive

## O=C(O)C1=CCCN(CCON=C(c2ccccc2)c2ccccc2)C1
[1]
  outcome: inactive
[2]
  outcome: inactive
[3]
  activity change, negative = inhibition: 3.28% (inactive) and 2.71% (inactive)
[3]; [10]
  max response: -11.1% and 10.2%
[3]; [11]
  max response: -9.11% and 11.8%
[4]
  Potency: inactive
[5]
  Potency: inactive
[6]
  Potency: inactive
[7]
  Potency: inactive
[8]
  Potency: inactive

## CCCCCCC/C=C\CCCCCCCCC(=O)O
[1]
  outcome: inactive
[2]
  outcome: inactive
[3]
  activity change, negative = inhibition: -0.534% (inactive)
[3]; [10]
  max response: -11.1%
[3]; [11]
  max response: -10.7%
[4]
  Potency: 35.5 µM (active)
[7]
  Potency: inactive
[9]
  Potency: inactive
[8]
  Potency: inactive

## Nc1nc2[nH]c(=O)cnc2c(=O)[nH]1
[1]
  outcome: inactive
[2]
  outcome: inactive
[3]
  activity change, negative = inhibition: 0.27% (inactive)
[3]; [10]
  max response: 60.5%
[3]; [11]
  max response: 55.1%
[4]
  Potency: inactive
[5]
  Potency: inactive
[6]
  Potency: inactive
[7]
  Potency: inactive
[9]
  Potency: inactive
[8]
  Potency: inactive

## C[C@@H](NCCc1ccc(O)cc1)[C@@H](O)c1ccc(O)cc1
[2]
  outcome: inactive
[3]
  activity change, negative = inhibition: 1.71% (inactive)
[3]; [10]
  max response: -16.7%
[3]; [11]
  max response: -23.8%
[4]
  Potency: inactive
[6]
  Potency: inactive
[7]
  Potency: inactive
[9]
  Potency: inactive
[8]
  Potency: inactive

## COc1cc(CNC(=O)CCCCCCC(C)C)ccc1O
[1]
  outcome: inactive
[2]
  outcome: inactive
[3]
  activity change, negative = inhibition: 0.247% (inactive)
[3]; [10]
  max response: 14.5%
[3]; [11]
  max response: 14.2%
[4]
  Potency: inactive
[5]
  Potency: inactive
[6]
  Potency: inactive

## O=[N+]([O-])c1cccc2cn[nH]c12
[1]
  outcome: inactive
[2]
  outcome: inactive
[3]
  activity change, negative = inhibition: 13.6% (inactive)
[3]; [10]
  max response: 18.6%
[3]; [11]
  max response: 36.8%
[4]
  Potency: inactive
[5]
  Potency: inactive
[7]
  Potency: inactive
[9]
  Potency: inactive
[8]
  Potency: inactive

## O=C(O)Cc1ccc(O)c(O)c1
[1]
  outcome: inactive
[2]
  outcome: inactive
[3]
  activity change, negative = inhibition: -0.0553% (inactive)
[3]; [10]
  max response: -16.6%
[3]; [11]
  max response: -14.9%
[4]
  Potency: 7.94 µM (active)
[5]
  Potency: inactive
[6]
  Potency: inactive
[9]
  Potency: inactive
[8]
  Potency: inactive

## CN(C)CCC(c1ccc(Br)cc1)c1ccccn1 (stereo unspecified)
[2]
  outcome: inactive
[3]
  activity change, negative = inhibition: 0.401% (inactive)
[3]; [10]
  max response: 15.4%
[3]; [11]
  max response: 17.8%
[4]
  Potency: inactive
[5]
  Potency: inactive
[6]
  Potency: inactive
[8]
  Potency: inactive

## Cc1cccc(C)c1OCC(N)C(C)C (stereo unspecified)
[2]
  outcome: inactive
[3]
  activity change, negative = inhibition: 0.702% (inactive)
[3]; [10]
  max response: 60.7%
[3]; [11]
  max response: 59.8%
[4]
  Potency: inactive
[5]
  Potency: inactive
[6]
  Potency: inactive
[7]
  Potency: 11.2 µM (active)
[8]
  Potency: inactive

## CC(C)NCC(O)COc1ccc(CC(N)=O)cc1 (stereo unspecified)
[2]
  outcome: inactive
[3]
  activity change, negative = inhibition: -4.52% (inactive)
[3]; [10]
  max response: -32.1%
[3]; [11]
  max response: -32.6%
[4]
  Potency: inactive
[5]
  Potency: inactive
[7]
  Potency: inactive
[9]
  Potency: inactive
[8]
  Potency: inactive

## COc1cc(/C=C(\C#N)C(=O)c2ccc(O)c(O)c2)cc(I)c1O
[1]
  outcome: inactive
[2]
  outcome: inactive
[3]
  activity change, negative = inhibition: -0.482% (inactive)
[3]; [10]
  max response: 28.4%
[3]; [11]
  max response: 26.2%
[4]
  Potency: 2.24 µM (active)
[5]
  Potency: inactive
[6]
  Potency: inactive

## COc1ccccc1N1CCN(CCCNc2c(C)c(=O)n(C)c(=O)n2C)CC1
[1]
  outcome: inactive
[2]
  outcome: inactive
[3]
  activity change, negative = inhibition: -0.317% (inactive)
[3]; [10]
  max response: 38.5%
[3]; [11]
  max response: 37.3%
[4]
  Potency: inactive
[5]
  Potency: inactive
[6]
  Potency: inactive
[7]
  Potency: inactive
[8]
  Potency: 8.91 µM (active)

## N[C@H](C(=O)O)[C@H](O)C(=O)O
[1]
  outcome: inactive
[2]
  outcome: inactive
[3]
  activity change, negative = inhibition: 1.02% (inactive)
[3]; [10]
  max response: -11.9%
[3]; [11]
  max response: -6.36%
[5]
  Potency: inactive
[6]
  Potency: inactive
[7]
  Potency: inactive
[9]
  Potency: inactive
[8]
  Potency: inactive

## COc1ccc(CCN(C)CCc2ccc(OC)c(OC)c2)cc1OC
[1]
  outcome: inactive
[2]
  outcome: inactive
[3]
  activity change, negative = inhibition: -1.77% (inactive) and -1.64% (inactive)
[3]; [10]
  max response: 7.2% and 26.8%
[3]; [11]
  max response: 4.66% and 25.1%
[4]
  Potency: inactive
[5]
  Potency: inactive

## CN1CCCC1CCOC(C)(c1ccccc1)c1ccc(Cl)cc1 (stereo unspecified)
[2]
  outcome: inactive
[3]
  activity change, negative = inhibition: 0.234% (inactive)
[3]; [10]
  max response: -30.3%
[3]; [11]
  max response: -27.1%
[4]
  Potency: inactive
[6]
  Potency: inactive
[7]
  Potency: 5.01 µM (active)
[9]
  Potency: 5.62 µM (active)
[8]
  Potency: 3.98 µM (active)
